Assay [1] is described as follows: qHTS assay to identify small molecule antagonists of the glucocorticoid receptor (GR) signaling pathway - cell viability counter screen (AID 720693). Further: nearly all actives have a fitted effect of over 55% in size. Further: potency means the concentration at half of the fitted maximal effect.
Assay [2] is described as follows: qHTS assay for identifying genotoxic compounds that show differential cytotoxicity against isogenic chicken DT40 cell lines with known DNA damage response pathways - wild type cell line (AID 743012). Further: nearly all actives have a fitted effect of over 60% in size. Further: potency means the concentration at half of the fitted maximal effect. An outline of the steps:
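Using parental DT40 (300 cells/well), compounds delivered in DMSO incubate 40 h at 37 C/5% CO2. CellTiter-Glo reagent then stands 30 min at room temperature, and luminescence gives cell viability.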

Assay [3] is described as follows: qHTS assay for identifying genotoxic compounds that show differential cytotoxicity against isogenic chicken DT40 cell lines with known DNA damage response pathways - Rev3 mutant cell line (AID 743014). Further: nearly all actives have a fitted effect of over 55% in size. Further: potency means the concentration at half of the fitted maximal effect.
Assay [4] can be described thus: qHTS assay for identifying genotoxic compounds that show differential cytotoxicity against isogenic chicken DT40 cell lines with known DNA damage response pathways - Rad54/Ku70 mutant cell line (AID 743015). Further: nearly all actives have a fitted effect of over 60% in size. Further: potency means the concentration at half of the fitted maximal effect.
A short description of assay [5]: qHTS assay to identify small molecule antagonists of the androgen receptor (AR) signaling pathway - cell viability counter screen (AID 743033; further: nearly all actives have a fitted effect of over 45% in size; further: potency means the concentration at half of the fitted maximal effect).
The nature of assay [6]: qHTS assay to identify small molecule antagonists of the androgen receptor (AR) signaling pathway using the MDA cell line - cell viability counter screen (AID 743041; further: nearly all actives have a fitted effect of over 45% in size; further: potency means the concentration at half of the fitted maximal effect). An outline of the steps: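 Viability counter screen run alongside the AR antagonist reporter: cells seeded 5 h before compound, R1881 added, 16 h incubation at 37C without CO2, fluorescent CellTiter-Fluor signal quantified.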

The nature of assay [7]: qHTS assay to identify small molecule antagonists of the thyroid receptor (TR) signaling pathway - cell viability counter screen (AID 743064). Further: nearly all actives have a fitted effect of over 50% in size. Further: potency means the concentration at half of the fitted maximal effect. Summed up:
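GH3.TRE-Luc cells, 4 h pre-plating; cpd + T3 1 nM final; 37 °C 23.5 h; CellTiter-Fluor 30 min; fluorescence read.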

Assay [8] concerns thyroid hormone receptor (rat, GH3 cells). Briefly: qHTS assay to identify small molecule agonists of the thyroid receptor (TR) signaling pathway (AID 743066; calls by dose curve; further: potency means the concentration at half of the fitted maximal effect).
Assay [9] addresses Estrogen receptor (Homo sapiens) (UniProt P03372). In words: qHTS assay to identify small molecule antagonists of the estrogen receptor alpha (ER-alpha) signaling pathway (AID 743069; active means well fitted curve in the direction sought with a large enough effect in the signal ratio in the repeat runs, not every such curve was filed as active; inconclusive means weak or mixed curves, or effect the other way; inactive means no such curve, though single readings can be large or run the other way; the % refers to the signal ratio; further: potency means the concentration at half of the fitted maximal effect). An outline of the steps: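 Estradiol-stimulated ER-alpha-UAS-bla HEK293 cells, 18 hr compound exposure at 37C. LiveBLAzer B/G substrate, 2 hr RT, fluorescence read.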
A short description of assay [10]: qHTS assay to identify small molecule antagonists of the estrogen receptor alpha (ER-alpha) signaling pathway - cell viability counter screen (AID 743074; calls by dose curve;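 further: HEK293 cells carrying ER-alpha-UAS-bla reporter stimulated with 17beta-estradiol; nearly all actives have a fitted effect of over 45% in size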; further: potency means the concentration at half of the fitted maximal effect).
The target of assay [11] is Estrogen receptor (Homo sapiens) (UniProt P03372). In words: qHTS assay to identify small molecule agonists of the estrogen receptor alpha (ER-alpha) signaling pathway (AID 743075; calls by dose curve;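 further: HEK293 GripTite cells with ER-alpha and UAS-driven beta-lactamase reporter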; further: potency means the concentration at half of the fitted maximal effect).
For assay [12] the target is unchanged. Briefly: qHTS assay to identify small molecule agonists of the estrogen receptor alpha (ER-alpha) signaling pathway using the BG1 cell line (AID 743079). Further: nearly all actives have a fitted effect of over 20% in size.
A short description of assay [13]: qHTS assay to identify small molecule antagonists of the estrogen receptor alpha (ER-alpha) signaling pathway using the BG1 cell line - cell viability counter screen (AID 743081).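 Further: compound given together with 17beta-estradiol as the ER stimulus; nearly all actives have a fitted effect of over 45% in size.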 Further: potency means the concentration at half of the fitted maximal effect.
In another assay the target is Aromatase (Homo sapiens) (UniProt P11511). Briefly: qHTS assay to identify aromatase inhibitors (AID 743083). Further: nearly all actives have a fitted effect of over 55% in size. Further: potency means the concentration at half of the fitted maximal effect.
The nature of assay [14]: qHTS assay to identify aromatase inhibitors - cell viability counter screen (AID 743084).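 Further: cells stimulated with testosterone during compound exposure; nearly all actives have a fitted effect of over 55% in size.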 Further: potency means the concentration at half of the fitted maximal effect.
In assay [15] the target is Aryl hydrocarbon receptor (Homo sapiens) (UniProt P35869). In words: qHTS assay to identify small molecule that activate the aryl hydrocarbon receptor (AhR) signaling pathway (AID 743085). Further: nearly all actives have a fitted effect of over 15% in size. Further: potency means the concentration at half of the fitted maximal effect.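 On activation: HG2L7.5c1 human HepG2 liver cells with stably integrated DRE-driven firefly reporter; series mostly up to about 70 µM.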 Summed up: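 Luminescence read-out: ONE-Glo reagent, 30 min at room temperature, in HG2L7.5c1 HepG2 reporter cells treated 24 h at 37C. Viability was measured beforehand by CellTiter-Fluor fluorescence after 30 min at 37C.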

The target in assay [16] is Androgen receptor (Homo sapiens) (UniProt P10275). In words: qHTS assay to identify small molecule agonists of the androgen receptor (AR) signaling pathway using the MDA cell line (AID 743040; further: nearly all actives have a fitted effect of over 20% in size). An outline of the steps: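 Luminescence from ONE-Glo, read after 30 min at room temperature, reflects MMTV-driven luciferase in MDA-kb2 cells (AR- and GR-responsive). Treatment lasted 16 h at 37C, 0% CO2.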

For assay [17] the target is unchanged. In words: qHTS assay to identify small molecule antagonists of the androgen receptor (AR) signaling pathway using the MDA cell line (AID 743042; further: nearly all actives have a fitted effect of over 55% in size; further: potency means the concentration at half of the fitted maximal effect). An outline of the steps: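 MDA-kb2 cells (human breast carcinoma, stably carrying an MMTV-luciferase reporter responsive to AR and GR) were plated at 3,000 cells/well and preincubated 5 hr at 37C, then given compound plus R1881 agonist for 16 h. ONE-Glo luminescence was read.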

Assay [18] shares this target. In words: qHTS assay to identify small molecule antagonists of the androgen receptor (AR) signaling pathway (AID 743035; active means well fitted inhibition curve with a large enough effect in the signal ratio in the repeat runs, not every such curve was filed as active; inconclusive means weak or mixed curves, or effect the other way; inactive means no such curve, though single readings can be large or run the other way; the % refers to the signal ratio). An outline of the steps: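 Using qHTS, AR-UAS-bla GripTite HEK293 cells received compound, then R1881, and were cultured 16 h at 37C/5% CO2 before a 2 h room-temperature LiveBLAzer B/G FRET substrate step and fluorescence measurement.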
Assay [19] has the same target. Briefly: qHTS assay to identify small molecule agonists of the androgen receptor (AR) signaling pathway (AID 743036; active means well fitted activation curve with a large enough effect in the signal ratio in the repeat runs, with a control signal flat, not every such curve was filed as active; inconclusive means weak or mixed curves, or effect the other way; inactive means no such curve, though single readings can be large or run the other way; the % refers to the signal ratio). An outline of the steps:
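AR-bla HEK293 cells, 2,000/well; 4 h preincubation 37C/5% CO2; compound (DMSO) 16 h at 37C; LiveBLAzer B/G FRET substrate 2 h RT; fluorescence intensity read-out.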

We go through 13 compounds from PubChem BioAssay (Tox21).

SMILES strings stand for the structures. Several values for one entry are separate records, joined by “and”; a condition that tells them apart may be missing. Identical values can stand only once. Some structures have more than one record in an assay (separate samples or runs), and their calls can disagree. Activity calls are given as the source filed them. Unless noted, the call rests on the fitted dose curve; in most records, active means well fitted curve in the direction sought with a large enough effect in the repeat runs; inconclusive means weak or mixed curves; inactive means no such curve, though single readings can be large; an effect the other way counts as inactive or inconclusive.

Chain of Aryl hydrocarbon receptor (Homo sapiens) (P35869 whole entry, looked up): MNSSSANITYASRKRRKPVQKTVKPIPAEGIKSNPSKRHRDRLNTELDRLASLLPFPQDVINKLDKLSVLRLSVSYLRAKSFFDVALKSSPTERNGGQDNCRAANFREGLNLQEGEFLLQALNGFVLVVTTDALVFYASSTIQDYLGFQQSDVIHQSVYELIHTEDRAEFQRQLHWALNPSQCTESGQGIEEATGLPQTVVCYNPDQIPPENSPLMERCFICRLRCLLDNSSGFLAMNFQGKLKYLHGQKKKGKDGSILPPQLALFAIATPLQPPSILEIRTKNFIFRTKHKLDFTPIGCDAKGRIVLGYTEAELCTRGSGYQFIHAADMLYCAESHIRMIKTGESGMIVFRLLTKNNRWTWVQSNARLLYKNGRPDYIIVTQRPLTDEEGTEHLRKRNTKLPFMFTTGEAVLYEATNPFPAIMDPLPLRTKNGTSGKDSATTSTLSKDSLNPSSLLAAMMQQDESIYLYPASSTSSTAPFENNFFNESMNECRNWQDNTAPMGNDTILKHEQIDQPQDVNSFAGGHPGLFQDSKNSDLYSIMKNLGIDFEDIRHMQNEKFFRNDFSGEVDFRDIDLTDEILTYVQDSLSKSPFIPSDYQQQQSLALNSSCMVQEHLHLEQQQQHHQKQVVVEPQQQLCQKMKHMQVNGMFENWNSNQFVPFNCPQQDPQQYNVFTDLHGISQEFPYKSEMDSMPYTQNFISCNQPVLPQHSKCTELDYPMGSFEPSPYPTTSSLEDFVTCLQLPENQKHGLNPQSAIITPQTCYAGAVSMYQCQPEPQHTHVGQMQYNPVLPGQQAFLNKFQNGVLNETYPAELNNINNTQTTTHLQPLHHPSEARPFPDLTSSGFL
Chain of Androgen receptor (Homo sapiens) (P10275 whole entry, looked up): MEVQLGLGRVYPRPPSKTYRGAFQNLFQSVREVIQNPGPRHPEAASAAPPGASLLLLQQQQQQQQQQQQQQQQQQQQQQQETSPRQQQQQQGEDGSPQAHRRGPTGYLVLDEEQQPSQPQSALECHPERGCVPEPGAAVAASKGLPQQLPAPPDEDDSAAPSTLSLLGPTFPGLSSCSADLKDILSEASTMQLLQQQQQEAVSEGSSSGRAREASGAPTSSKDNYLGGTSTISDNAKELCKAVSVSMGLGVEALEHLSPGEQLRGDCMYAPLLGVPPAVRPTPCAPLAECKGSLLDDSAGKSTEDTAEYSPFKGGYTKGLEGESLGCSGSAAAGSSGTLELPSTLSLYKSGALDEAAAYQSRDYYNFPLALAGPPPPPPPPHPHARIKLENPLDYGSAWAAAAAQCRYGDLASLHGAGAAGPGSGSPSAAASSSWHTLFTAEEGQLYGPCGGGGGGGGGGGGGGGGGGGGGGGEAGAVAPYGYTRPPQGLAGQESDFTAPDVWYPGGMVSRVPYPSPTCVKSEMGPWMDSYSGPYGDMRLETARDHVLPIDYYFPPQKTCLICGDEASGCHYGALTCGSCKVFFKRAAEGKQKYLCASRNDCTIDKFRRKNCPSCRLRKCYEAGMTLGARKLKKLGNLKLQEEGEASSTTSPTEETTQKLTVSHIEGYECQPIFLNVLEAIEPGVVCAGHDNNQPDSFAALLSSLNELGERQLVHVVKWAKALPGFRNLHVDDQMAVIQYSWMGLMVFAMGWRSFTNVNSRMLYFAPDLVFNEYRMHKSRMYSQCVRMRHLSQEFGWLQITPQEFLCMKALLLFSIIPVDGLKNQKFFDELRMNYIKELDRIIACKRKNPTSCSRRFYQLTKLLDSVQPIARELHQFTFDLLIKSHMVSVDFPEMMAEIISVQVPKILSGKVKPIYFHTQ
Chain of Estrogen receptor (Homo sapiens) (P03372 whole entry, looked up): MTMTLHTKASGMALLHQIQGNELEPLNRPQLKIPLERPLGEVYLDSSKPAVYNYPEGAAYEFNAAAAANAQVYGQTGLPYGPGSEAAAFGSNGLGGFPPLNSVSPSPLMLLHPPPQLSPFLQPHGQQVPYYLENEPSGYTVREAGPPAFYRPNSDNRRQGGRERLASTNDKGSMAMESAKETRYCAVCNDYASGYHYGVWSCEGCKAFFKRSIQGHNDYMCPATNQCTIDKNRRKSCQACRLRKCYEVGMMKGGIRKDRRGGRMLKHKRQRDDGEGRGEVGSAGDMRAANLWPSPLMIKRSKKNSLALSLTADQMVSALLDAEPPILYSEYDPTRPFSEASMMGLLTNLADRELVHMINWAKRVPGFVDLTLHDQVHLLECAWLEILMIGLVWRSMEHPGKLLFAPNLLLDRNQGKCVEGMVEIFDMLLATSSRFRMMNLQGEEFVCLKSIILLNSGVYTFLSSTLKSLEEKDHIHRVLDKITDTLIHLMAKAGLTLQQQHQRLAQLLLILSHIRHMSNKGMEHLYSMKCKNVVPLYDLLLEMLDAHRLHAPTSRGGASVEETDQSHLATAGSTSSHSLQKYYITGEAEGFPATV
Chain of Aromatase (Homo sapiens) (P11511 whole entry, looked up): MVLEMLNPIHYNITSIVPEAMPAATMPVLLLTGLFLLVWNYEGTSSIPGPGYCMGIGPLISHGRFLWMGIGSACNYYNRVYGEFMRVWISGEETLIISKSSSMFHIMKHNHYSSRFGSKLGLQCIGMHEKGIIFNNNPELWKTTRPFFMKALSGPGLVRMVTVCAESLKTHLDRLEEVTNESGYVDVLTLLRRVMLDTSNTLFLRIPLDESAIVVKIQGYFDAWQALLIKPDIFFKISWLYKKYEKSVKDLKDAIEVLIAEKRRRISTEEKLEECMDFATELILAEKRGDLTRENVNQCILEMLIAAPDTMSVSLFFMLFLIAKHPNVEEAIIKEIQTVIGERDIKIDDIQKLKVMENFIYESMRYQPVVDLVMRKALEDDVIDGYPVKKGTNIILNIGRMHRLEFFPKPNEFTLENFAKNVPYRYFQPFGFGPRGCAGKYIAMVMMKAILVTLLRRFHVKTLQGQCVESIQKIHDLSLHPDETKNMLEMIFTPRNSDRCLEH

Take `Nc1ccc(Cl)cc1`: the Potency entry in [1], in assay [2], in assay [3], in assay [4], in [5] and in [6] was “inactive” each time. Also, the Potency result in assay [7], in [8], in assay [10], in [11], in assay [12] and in [13] was “inactive” throughout. The Potency entry (with Aromatase (Homo sapiens); in [14]) was “inactive” each time. The Potency in assay [9] was 9.95 µM [inconclusive] (active); in assay [15], 24.3 µM (active) and 30.6 µM (active) and 24.8 µM (active).

Consider `Nc1ccccc1`, for which the Potency result in assay [1], in [2], in assay [3], in assay [4], in assay [5] and in assay [6] was “inactive” in each case. Besides, the Potency result (in [7]; in assay [8]; in assay [13]; in the assay with Aromatase (Homo sapiens); in assay [14]) was “inactive” in each case. The Potency entry in assay [10] was “inactive and 24.5 µM (active)”.

Regarding `CCCCn1cc[n+](C)c1`, the Potency entry in [1], in [2], in assay [3], in [4], in assay [5] and in assay [6] was “inactive” throughout. For the same compound, the Potency result (in assay [7]; in assay [8]; in assay [10]; in assay [13]; with Aromatase (Homo sapiens); in [14]) was “inactive” throughout. For the same compound, in assay [15], the Potency entry is “inactive”.

For `CCCC[N+]1(C)CCCC1`, the Potency result in assay [1], in assay [2], in [3], in assay [4], in assay [5] and in assay [6] was “inactive” each time. Further, the Potency entry (in [7]; in assay [8]; in [10]; in assay [13]; with Aromatase (Homo sapiens); in assay [14]) was “inactive” each time.

In the case of `CC(=O)[O][Hg][c]1ccccc1`, the Potency in [1] is 952 nM (active) and 485 nM (active) and 436 nM (active); in [2], 211 nM (active) and 271 nM (active) and 109 nM (active); in assay [3], 376 nM (active) and 152 nM (active) and 122 nM (active); in [4], 237 nM (active) and 152 nM (active) and 86.3 nM (active); in assay [5] it was 5.35 µM (active) and 1.37 µM (active) and 1.95 µM (active); in assay [6], 5.31 µM (active) and 3.82 µM (active) and 3.06 µM (active). The Potency in assay [17] was 2.98 µM (active) and 1.92 µM (active) and 2.17 µM (active); in [7], 596 nM (active) and 241 nM (active) and 386 nM (active); in [9] it was 6.16 µM [inconclusive] (active); in assay [10] it was 5.35 µM (active) and 2.43 µM (active) and 5.49 µM (active); in assay [11], 26.8 µM [inconclusive] (active) and 34.4 µM [inconclusive] (active) and 1.1 µM [fluorescent] (active); in assay [13], 2.98 µM (active) and 3.04 µM (active) and 4.33 µM (active). Also, the Potency with Aromatase (Homo sapiens) is 3.35 µM (active) and 1.36 µM (active) and 686 nM (active); in assay [14], 5.31 µM (active) and 1.36 µM (active) and 770 nM (active). Also, in assay [16], the compound was classed as inactive. Also, the Potency result in assay [8] and in [15] was “inactive” in each case.

As to `C[N+](C)(C)Cc1ccccc1`, the Potency entry in assay [1], in [2], in [3], in assay [4], in assay [5] and in [6] was “inactive” in each case. The Potency result in assay [7], in assay [8], in assay [9], in [10], in [11] and in [12] was “inactive” throughout. The Potency entry (in assay [13]; with Aromatase (Homo sapiens); in assay [14]; in assay [15]) was “inactive” in each case.

For `CCCC[n+]1ccc(C)cc1`, the Potency result in assay [1], in [5], in [6], in assay [8], in [13] and in assay [14] was “inactive” each time. The Potency result in [2] is “inactive and 54.2 µM (active)”; in assay [3], “inactive and 60.8 µM (active)”; in assay [4], “inactive and 48.3 µM (active) and 60.8 µM (active)”; in assay [7], “inactive and 30.5 µM (active)”; in assay [10] it was “inactive and 48.7 µM (active)”; with Aromatase (Homo sapiens), “inactive and 19.4 µM (active)”.

As for `O=C(O)C(Cl)Cl`, the Potency result in assay [1], in [2], in [3], in assay [4], in [5] and in assay [6] was “inactive” in each case. The Potency result in assay [7], in [9], in assay [10], in [11], in assay [12] and in assay [13] was “inactive” each time. The Potency entry (with Aromatase (Homo sapiens); in assay [14]; in assay [15]) was “inactive” in each case. Moreover, the Potency result in [8] was “inactive and 61.1 µM (active)”.

As for `CCCC[n+]1ccccc1`, the Potency entry in [1], in [2], in assay [3], in assay [4], in [5] and in assay [6] was “inactive” in each case. The Potency result (in assay [7]; in assay [8]; in [10]; in assay [13]; in the assay with Aromatase (Homo sapiens); in assay [14]) was “inactive” throughout. For the same compound, the Potency entry in assay [15] was “inactive”.

`C=CCOC(Cn1ccnc1)c1ccc(Cl)cc1Cl` (stereo not drawn): the Potency entry in assay [1], in assay [6], in assay [8], in assay [10], in assay [13] and in assay [14] was “inactive” throughout. The Potency is 11.9 µM (active) and 48.7 µM (active) and 13.7 µM (active) in assay [2]; 21.1 µM (active) and 27.4 µM (active) and 12.2 µM (active) in [3]; 21.1 µM (active) and 43.4 µM (active) and 13.7 µM (active) in assay [4]; “inactive and 49.1 µM (active)” in assay [5]; 54.6 µM (active) in [7]; 944 nM (active) and 387 nM (active) and 433 nM (active) in the assay with Aromatase (Homo sapiens).

Consider `O=[N+]([O-])c1ccccc1O`, for which the Potency result in [1], in [2], in assay [3], in assay [4], in assay [5] and in assay [6] was “inactive” each time. Moreover, the Potency result (in assay [7]; in [8]; in assay [10]; in assay [13]; in the assay with Aromatase (Homo sapiens); in assay [14]) was “inactive” in each case. For the same compound, the Potency entry in assay [15] was “inactive”.

As to `Cc1cc(Cl)ccc1OCC(=O)O`, the Potency entry in assay [1], in assay [2], in [3], in assay [4], in [5] and in assay [6] was “inactive” throughout. For the same compound, the Potency entry in assay [17], in assay [7], in assay [8], in assay [9], in assay [10] and in assay [11] was “inactive” each time. Besides, the Potency entry (in assay [12]; in assay [13]; in the assay with Aromatase (Homo sapiens); in assay [14]; in [15]) was “inactive” each time. Further, the compound was called inactive in assay [18], in [19] and in assay [16].

Turning to `OCCOc1ccccc1`, the Potency result in assay [1], in [2], in assay [3], in assay [4], in assay [5] and in [6] was “inactive” in each case. Further, the Potency entry in [7], in assay [8], in assay [9], in assay [10], in assay [11] and in assay [12] was “inactive” each time. The Potency entry (in assay [13]; with Aromatase (Homo sapiens); in assay [14]; in assay [15]) was “inactive” each time.
